Results on 33 compounds are retold here after PubChem BioAssay (NCATS).

Records with an inconclusive call do not appear. A call without a number means that no potency is given here. Calls of active or inactive are those of the source. Calls follow the shape of the dose curve; as a rule, active = well fitted curve in the direction sought with a large enough effect; inconclusive = small, poorly fitted or top-dose-only effect, or another doubt; inactive = no such curve, though single readings can be large; an effect the other way counts as inactive or inconclusive.
Potency is read from the fitted curve at half-maximal effect.

A short description of one assay: qHTS of pediatric cancer cell lines to identify multiple opportunities for drug repurposing: Primary screen for OHS-50 cells (AID 1347103). Also: nearly all actives have a fitted effect of over 40% in size. As to conditions: OHS-50 osteosarcoma viability, CellTiter-Glo luminescence, 48 h; series mostly up to 57.3 µM. In short, it runs like this:
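Cells (500-1,000/well) rested 5 h, then received compounds for 48 h; metabolically active cells were measured by CellTiter-Glo luminescence. Final concentrations spanned up to 46 µM (MIPE, 11-point) or 0.59 nM-46 µM (NPC, 8-point) in primary screens, 11-point in follow-ups.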
For orientation: qHTS replaces the single test concentration by a dilution series.
Consider `NCC1CCC(C(=O)O)CC1` (stereo not drawn), for which the Potency result is “inactive”.
Same read-out and setting: the value for `CC(C)N(CCCNC(=O)Nc1ccc(C(C)(C)C)cc1)C[C@H]1O[C@@H](n2cc(Br)c3c(N)ncnc32)[C@H](O)[C@H]1O` was 24.3 µM (active); that for `C=CC(=O)Nc1cccc(Sc2nc(Nc3ccc(N4CCN(C)CC4)cc3)ncc2Cl)c1` was 27.3 µM (active).
Turning to `N[C@@H](CC(=O)N1CCn2c(nnc2C(F)(F)F)C1)Cc1cc(F)c(F)cc1F`, the Potency result was “inactive”.
Regarding `CCOC(=O)[C@H]1O[C@H]1C(=O)N[C@@H](CC(C)C)C(=O)NCCC(C)C`, the Potency entry is “inactive”.
In the case of `COc1cc2nccc(Oc3ccc(NC(=O)Nc4cc(C)on4)c(Cl)c3)c2cc1OC`, the Potency is 19.3 µM (active).
As to `CNC(=O)c1cc(COc2nnc(Nc3ccc(Cl)cc3)c3ccoc23)ccn1`, the Potency is 21.7 µM (active).
As for `CNC(=O)c1cc(Oc2ccc(NC(=O)Nc3ccc(Cl)c(C(F)(F)F)c3)c(F)c2)ccn1`, the Potency was 10.9 µM (active).
Consider `CCCCC[C@H](O)C=C[C@H]1[C@H](O)CC(=O)[C@H]1CC=CCCCC(=O)O`, for which the Potency entry is “inactive”.
Still for that read-out and setting: the value for `Fc1ccc(C(c2ccc(F)cc2)N2CCN(CC=Cc3ccccc3)CC2)cc1` was “inactive”.
For `O=C(O)CCNc1cc(N2CCc3ccccc3CC2)nc(-c2ccccn2)n1`, the Potency result was “inactive”.
On the same count and under the same terms, the value for `O=c1[nH]c(=O)n([C@H]2C[C@@H](O)[C@@H](CO)O2)cc1C(F)(F)F` was 17.2 µM (active); that for `Cc1ccc(C2=Nc3ccc(Cl)cc3OC2)cc1` was “inactive”; that for `CCCCCOC(=O)Nc1nc(=O)n([C@@H]2O[C@H](C)[C@@H](O)C2O)cc1F` (stereo partly drawn) was “inactive”.
On to `CC(C)(O)CC(=O)NCCn1ccc2ncnc(Nc3ccc(Oc4cccc(C(F)(F)F)c4)c(Cl)c3)c21`, for which the Potency was 30.6 µM (active).
With `CC(=O)NCCC(=O)N[C@@H](CCC(N)=O)C(=O)N[C@@H](CO)C(=O)N[C@@H](CCC(N)=O)C(=O)N[C@@H](CCC(N)=O)C(=O)N[C@H](C(=O)N[C@@H](Cc1ccccc1)C(=O)N[C@]1(C)CCCCCCC=CCCC[C@@](C)(C(=O)N[C@@H](CCC(N)=O)C(=O)N[C@@H](CC(N)=O)C(N)=O)NC(=O)[C@H](CC(C)C)NC(=O)[C@H](CC(C)C)NC(=O)[C@@H](CCCNC(=N)N)NC(=O)[C@H](Cc2c[nH]c3ccccc23)NC(=O)[C@H](CC(C)C)NC(=O)[C@H](CC(N)=O)NC1=O)[C@H](C)O`, the Potency entry was “inactive”.
In the case of `Cc1ccc(C(=O)N(CCCN)[C@@H](c2nc3cc(Cl)ccc3c(=O)n2Cc2ccccc2)C(C)C)cc1`, the Potency is 0.001 µM (active).
Turning to `COc1cc2nccc(Oc3ccc(NC(=O)Nc4ccc(F)cc4F)c(F)c3)c2cc1OC`, the Potency is 1.53 µM (active).
Consider `Nc1ccn([C@@H]2O[C@H](CO)[C@@H](O)[C@H]2O)c(=O)n1`, for which the Potency is 13.7 µM (active).
Consider `CCC(c1ccc(O)cc1)C(CC)c1ccc(O)cc1` (stereo not drawn), for which the Potency is 27.3 µM (active).

Another assay is described as follows: qHTS of pediatric cancer cell lines to identify multiple opportunities for drug repurposing: Primary screen for RD cells (AID 1347104). Also: nearly all actives have a fitted effect of over 55% in size. As to conditions: RD rhabdomyosarcoma viability, CellTiter-Glo luminescence, 48 h; series mostly up to 46 µM. In short, it runs like this: (§1)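 Following a 5-hour attachment period, cells at 500-1,000/well received compounds and were cultured for 48 hours. CellTiter-Glo was added and luminescence read to estimate viable, metabolically active cells.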
For the compound `NCC1CCC(C(=O)O)CC1` (stereo not drawn), the Potency entry was “inactive”.
Same read-out and setting: the value for `N[C@@H](CC(=O)N1CCn2c(nnc2C(F)(F)F)C1)Cc1cc(F)c(F)cc1F` was “inactive”; that for `COc1cc2nccc(Oc3ccc(NC(=O)Nc4cc(C)on4)c(Cl)c3)c2cc1OC` was 33.2 µM (active); that for `CNC(=O)c1cc(Oc2ccc(NC(=O)Nc3ccc(Cl)c(C(F)(F)F)c3)c(F)c2)ccn1` was 16.6 µM (active).
For the compound `CO[C@H]1/C=C\O[C@@]2(C)Oc3c(C)c(O)c4c(O)c(c5c(nc6cc(C)ccn65)c4c3C2=O)NC(=O)C(C)=CC=C[C@H](C)[C@H](O)[C@@H](C)[C@@H](O)[C@@H](C)[C@H](OC(C)=O)[C@H]1C`, the Potency result is “inactive”.
Turning to `CCCCC[C@H](O)C=C[C@H]1[C@H](O)CC(=O)[C@H]1CC=CCCCC(=O)O`, the Potency result was “inactive”.
The same measure, in the same setting: to `Fc1ccc(C(c2ccc(F)cc2)N2CCN(CC=Cc3ccccc3)CC2)cc1` belongs “inactive”.
For `O=C(O)CCNc1cc(N2CCc3ccccc3CC2)nc(-c2ccccn2)n1`, the Potency result was “inactive”.
With `O=C(Nc1cccc(C(F)(F)F)c1)Nc1cc(S(=O)(=O)NC2CC2)ccc1-c1ccsc1`, the Potency was 29.6 µM (active).
The same measure, in the same setting: to `CC[C@H](C)C(=O)O[C@H]1C[C@H](O)C=C2C=C[C@H](C)[C@H](CC[C@@H](O)C[C@@H](O)CC(=O)O)[C@H]21` belongs “inactive”; to `CNC(=O)c1c(-c2ccc(F)cc2)oc2cc(N(CCO)S(C)(=O)=O)c(C3CC3)cc12`, 29.6 µM (active); to `C[C@@H]1CCO[C@H]2Cn3cc(C(=O)NCc4ccc(F)cc4F)c(=O)c(O)c3C(=O)N12`, “inactive”.
`CC(C)(O)CC(=O)NCCn1ccc2ncnc(Nc3ccc(Oc4cccc(C(F)(F)F)c4)c(Cl)c3)c21`: the Potency is 18.7 µM (active).
Consider `Nc1ccn([C@@H]2O[C@H](CO)[C@@H](O)[C@H]2O)c(=O)n1`, for which the Potency entry was “inactive”.

Another assay can be described thus: qHTS of pediatric cancer cell lines to identify multiple opportunities for drug repurposing: Primary screen for MG 63 (6-TG R) cells (AID 1347105). Also: nearly all actives have a fitted effect of over 50% in size. The note with it: MG 63 (6-TG R) viability, CellTiter-Glo, 48 h; series mostly up to 46 µM. In short, it runs like this:
as §1
`NCC1CCC(C(=O)O)CC1` (stereo not drawn): the Potency entry was “inactive”.
Regarding `COc1ccc2c(c1)c(C1=C(c3c[nH]c4ccccc34)C(=O)NC1=O)cn2CCCN(C)C`, the Potency entry is “inactive”.
Still for that read-out and setting: the value for `N[C@@H](CC(=O)N1CCn2c(nnc2C(F)(F)F)C1)Cc1cc(F)c(F)cc1F` was “inactive”; that for `NC(=O)c1nnn(Cc2cc(Cl)c(C(=O)c3ccc(Cl)cc3)c(Cl)c2)c1N` was “inactive”; that for `CCOC(=O)[C@H]1O[C@H]1C(=O)N[C@@H](CC(C)C)C(=O)NCCC(C)C` was “inactive”.
Consider `CN(C)N=Nc1nc[nH]c1C(N)=O`, for which the Potency entry is “inactive”.
Regarding `CNC(=O)c1cc(COc2nnc(Nc3ccc(Cl)cc3)c3ccoc23)ccn1`, the Potency was 23.5 µM (active).
On the same count and under the same terms, to `CNC(=O)c1cc(Oc2ccc(NC(=O)Nc3ccc(Cl)c(C(F)(F)F)c3)c(F)c2)ccn1` belongs 23.5 µM (active); to `OC1CCC(Nc2ncc3nc(Nc4c(F)cc(F)cc4F)n([C@@H]4CCOC4)c3n2)CC1` (stereo partly drawn), “inactive”; to `CO[C@H]1/C=C\O[C@@]2(C)Oc3c(C)c(O)c4c(O)c(c5c(nc6cc(C)ccn65)c4c3C2=O)NC(=O)C(C)=CC=C[C@H](C)[C@H](O)[C@@H](C)[C@@H](O)[C@@H](C)[C@H](OC(C)=O)[C@H]1C`, “inactive”.
Consider `CCCCC[C@H](O)C=C[C@H]1[C@H](O)CC(=O)[C@H]1CC=CCCCC(=O)O`, for which the Potency result is “inactive”.
Same read-out and setting: to `Fc1ccc(C(c2ccc(F)cc2)N2CCN(CC=Cc3ccccc3)CC2)cc1` belongs “inactive”; to `O=C(O)CCNc1cc(N2CCc3ccccc3CC2)nc(-c2ccccn2)n1`, “inactive”.
Turning to `CC[C@H](C)C(=O)O[C@H]1C[C@H](O)C=C2C=C[C@H](C)[C@H](CC[C@@H](O)C[C@@H](O)CC(=O)O)[C@H]21`, the Potency result was “inactive”.
As for `O=c1[nH]c(=O)n([C@H]2C[C@@H](O)[C@@H](CO)O2)cc1C(F)(F)F`, the Potency entry was “inactive”.
`Cc1ccc(C2=Nc3ccc(Cl)cc3OC2)cc1`: the Potency entry is “inactive”.
Same read-out and setting: to `CO[C@H]1O[C@@H]2O[C@@]3(C)CC[C@@H]4[C@@H](C)CC[C@@H]([C@H]1C)[C@@]24OO3` belongs “inactive”.
As for `CN(C)S(=O)(=O)c1ccc2c(c1)C(=Cc1cc3c([nH]1)CCCC3)C(=O)N2`, the Potency result was “inactive”.
Regarding `C[C@@H]1CCO[C@H]2Cn3cc(C(=O)NCc4ccc(F)cc4F)c(=O)c(O)c3C(=O)N12`, the Potency result is “inactive”.
In the case of `CC(=O)NCCC(=O)N[C@@H](CCC(N)=O)C(=O)N[C@@H](CO)C(=O)N[C@@H](CCC(N)=O)C(=O)N[C@@H](CCC(N)=O)C(=O)N[C@H](C(=O)N[C@@H](Cc1ccccc1)C(=O)N[C@]1(C)CCCCCCC=CCCC[C@@](C)(C(=O)N[C@@H](CCC(N)=O)C(=O)N[C@@H](CC(N)=O)C(N)=O)NC(=O)[C@H](CC(C)C)NC(=O)[C@H](CC(C)C)NC(=O)[C@@H](CCCNC(=N)N)NC(=O)[C@H](Cc2c[nH]c3ccccc23)NC(=O)[C@H](CC(C)C)NC(=O)[C@H](CC(N)=O)NC1=O)[C@H](C)O`, the Potency result is “inactive”.
In the case of `COc1cc2nccc(Oc3ccc(NC(=O)Nc4ccc(F)cc4F)c(F)c3)c2cc1OC`, the Potency was 9.35 µM (active).
`COc1ccc(-c2nc3ccc(C4=NNC(=O)CC4C)cc3[nH]2)cc1` (stereo not drawn): the Potency entry is “inactive”.
Still for that read-out and setting: the value for `Nc1ccn([C@@H]2O[C@H](CO)[C@@H](O)[C@H]2O)c(=O)n1` was “inactive”; that for `CCCCn1c(=O)n(Cc2ccccc2F)c(=O)c2[nH]c(Cc3ccc(NC(C)=O)cc3)nc21` was 18.7 µM (active).
